# Reference: the supplement of paper PMC4466140
# Biological target: AgAbp1
# Experiment: SPOT peptide array binding signal intensity (averaged, normalized) (arbitrary units (background-subtracted, floor 0; scale differs between SH3 domains)); higher = stronger binding of the SH3 domain to the peptide
# How it was run: (§1)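 Binding signal is given in arbitrary units that differ between domains and is the normalized, background-subtracted spot intensity averaged across replicates. Each GST-SH3 fusion from one of four yeast species was made in E. coli BL21(DE3), purified on glutathione Sepharose and incubated at 10 μg/ml overnight at 4°C on cellulose-bound synthetic 15-mer peptides in which cysteines were replaced by serines. Detection used anti-GST antibody, an HRP anti-mouse secondary and luminol, followed by imaging and Genespotter quantification.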
row,Binder,SPOT peptide array binding signal intensity
1,ANNQGPPNLPARDKS,4.5

# Biological target: AgBbc1
# Experiment: as above
# How it was run: as §1
row,Binder,SPOT peptide array binding signal intensity
1,ANNQGPPNLPARDKS,0.25

# Biological target: AgBem1-D1
# Experiment: as above
# How it was run: as §1
row,Binder,SPOT peptide array binding signal intensity
1,ANNQGPPNLPARDKS,3.5

# Biological target: AgBzz1-D1
# Experiment: as above
# How it was run: as §1
row,Binder,SPOT peptide array binding signal intensity
1,ANNQGPPNLPARDKS,9.5

# Biological target: AgBzz1-D2
# Experiment: as above
# How it was run: as §1
row,Binder,SPOT peptide array binding signal intensity
1,ANNQGPPNLPARDKS,4

# Biological target: AgCyk3
# Experiment: as above
# How it was run: as §1
row,Binder,SPOT peptide array binding signal intensity
1,ANNQGPPNLPARDKS,≤ 0

# Biological target: AgFus1
# Experiment: as above
# How it was run: as §1
row,Binder,SPOT peptide array binding signal intensity
1,ANNQGPPNLPARDKS,≤ 0

# Biological target: AgHof1
# Experiment: as above
# How it was run: as §1
row,Binder,SPOT peptide array binding signal intensity
1,ANNQGPPNLPARDKS,1

# Biological target: AgHse1
# Experiment: as above
# How it was run: as §1
row,Binder,SPOT peptide array binding signal intensity
1,ANNQGPPNLPARDKS,≤ 0

# Biological target: AgLsb1
# Experiment: as above
# How it was run: as §1
row,Binder,SPOT peptide array binding signal intensity
1,ANNQGPPNLPARDKS,144

# Biological target: AgLsb4
# Experiment: as above
# How it was run: as §1
row,Binder,SPOT peptide array binding signal intensity
1,ANNQGPPNLPARDKS,4990

# Biological target: AgMyo5
# Experiment: as above
# How it was run: as §1
row,Binder,SPOT peptide array binding signal intensity
1,ANNQGPPNLPARDKS,≤ 0

# Biological target: AgNbp2
# Experiment: as above
# How it was run: as §1
row,Binder,SPOT peptide array binding signal intensity
1,ANNQGPPNLPARDKS,≤ 0

# Biological target: AgRvs167
# Experiment: as above
# How it was run: as §1
row,Binder,SPOT peptide array binding signal intensity
1,ANNQGPPNLPARDKS,274

# Biological target: AgSho1
# Experiment: as above
# How it was run: as §1
row,Binder,SPOT peptide array binding signal intensity
1,ANNQGPPNLPARDKS,≤ 0

# Biological target: AgSla1-D1-D2
# Experiment: as above
# How it was run: as §1
row,Binder,SPOT peptide array binding signal intensity
1,ANNQGPPNLPARDKS,≤ 0

# Biological target: AgSla1-D3
# Experiment: as above
# How it was run: as §1
row,Binder,SPOT peptide array binding signal intensity
1,ANNQGPPNLPARDKS,0.75

# Biological target: CaAbp1-D1
# Experiment: as above
# How it was run: as §1
row,Binder,SPOT peptide array binding signal intensity
1,ANNQGPPNLPARDKS,8

# Biological target: CaAbp1-D2
# Experiment: as above
# How it was run: as §1
row,Binder,SPOT peptide array binding signal intensity
1,ANNQGPPNLPARDKS,18.5

# Biological target: CaBbc1
# Experiment: as above
# How it was run: as §1
row,Binder,SPOT peptide array binding signal intensity
1,ANNQGPPNLPARDKS,20.5

# Biological target: CaBem1-D1
# Experiment: as above
# How it was run: as §1
row,Binder,SPOT peptide array binding signal intensity
1,ANNQGPPNLPARDKS,≤ 0

# Biological target: CaBzz1-D1
# Experiment: as above
# How it was run: as §1
row,Binder,SPOT peptide array binding signal intensity
1,ANNQGPPNLPARDKS,6.5

# Biological target: CaBzz1-D2
# Experiment: as above
# How it was run: as §1
row,Binder,SPOT peptide array binding signal intensity
1,ANNQGPPNLPARDKS,4.5

# Biological target: CaCyk3
# Experiment: as above
# How it was run: as §1
row,Binder,SPOT peptide array binding signal intensity
1,ANNQGPPNLPARDKS,≤ 0

# Biological target: CaFus1
# Experiment: as above
# How it was run: as §1
row,Binder,SPOT peptide array binding signal intensity
1,ANNQGPPNLPARDKS,≤ 0

# Biological target: CaHof1
# Experiment: as above
# How it was run: as §1
row,Binder,SPOT peptide array binding signal intensity
1,ANNQGPPNLPARDKS,≤ 0

# Biological target: CaHse1
# Experiment: as above
# How it was run: as §1
row,Binder,SPOT peptide array binding signal intensity
1,ANNQGPPNLPARDKS,38.8

# Biological target: CaLsb1
# Experiment: as above
# How it was run: as §1
row,Binder,SPOT peptide array binding signal intensity
1,ANNQGPPNLPARDKS,≤ 0

# Biological target: CaLsb4
# Experiment: as above
# How it was run: as §1
row,Binder,SPOT peptide array binding signal intensity
1,ANNQGPPNLPARDKS,5930

# Biological target: CaMyo5
# Experiment: as above
# How it was run: as §1
row,Binder,SPOT peptide array binding signal intensity
1,ANNQGPPNLPARDKS,0.5

# Biological target: CaNbp2
# Experiment: as above
# How it was run: as §1
row,Binder,SPOT peptide array binding signal intensity
1,ANNQGPPNLPARDKS,≤ 0

# Biological target: CaRvs167
# Experiment: as above
# How it was run: as §1
row,Binder,SPOT peptide array binding signal intensity
1,ANNQGPPNLPARDKS,2230

# Biological target: CaRvs167-3
# Experiment: as above
# How it was run: as §1
row,Binder,SPOT peptide array binding signal intensity
1,ANNQGPPNLPARDKS,3

# Biological target: CaSho1
# Experiment: as above
# How it was run: as §1
row,Binder,SPOT peptide array binding signal intensity
1,ANNQGPPNLPARDKS,≤ 0

# Biological target: CaSla1-D1-D2
# Experiment: as above
# How it was run: as §1
row,Binder,SPOT peptide array binding signal intensity
1,ANNQGPPNLPARDKS,≤ 0

# Biological target: CaSla1-D3
# Experiment: as above
# How it was run: as §1
row,Binder,SPOT peptide array binding signal intensity
1,ANNQGPPNLPARDKS,≤ 0

# Biological target: ScAbp1
# Experiment: as above
# How it was run: as §1
row,Binder,SPOT peptide array binding signal intensity
1,ANNQGPPNLPARDKS,7
